# DAX1 inh-1 = DAX1 (NR0B1) inhibitors on StAR promoter, primary screen, cell-based, luminescence, SF-1 (NR5A1), full-length DAX-1; HEK293T StAR-luciferase reporter, SF-1/DAX-1 repression relief; inhibition, % at 6.8 µM; 370,000 compounds, 1.1% hits;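 active = inhibition above the mean over all tested compounds plus 3 SD, cut at about 3.6% in these data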;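 note: higher inhibition means more luminescence from relief of DAX-1 repression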
# ssDAF-12 act = S. stercoralis DAF-12 nuclear receptor activators, primary screen, cell-based, luminescence, HEK293, GRIP1 co-expression, lit1-tk-luc; Nuclear hormone receptor DAF-12 (Strongyloides stercoralis); HEK293 ssDAF-12/GRIP1 lit1-tk-luc reporter; % of 3 µM dafachronic acid response; activation, % at 6.8 µM; 370,000 compounds, 1% hits; AID 652126, 2013;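 active = activation above the mean over all tested compounds plus 3 SD, cut at about 0.9% in these data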
# DAX1 inh-2 = DAX1 (NR0B1) inhibitors, primary screen, cell-based, HEK293, Gal4-DAX1, luciferase luminescence. Nuclear receptor subfamily 0 group B member 1 (Homo sapiens), P51843. HEK293 Gal4-DAX1 luciferase reporter. inhibition, % at 6.75 µM. 340,000 compounds, 0.99% hits. AID 504766, 2011;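 active = inhibition above the mean over all tested compounds plus 3 SD, cut at about 4.2% in these data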;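 note: inhibition shows as a rise in luminescence from relieved DAX1 repression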
# Target sequence (P51843 207-470 limits assumed): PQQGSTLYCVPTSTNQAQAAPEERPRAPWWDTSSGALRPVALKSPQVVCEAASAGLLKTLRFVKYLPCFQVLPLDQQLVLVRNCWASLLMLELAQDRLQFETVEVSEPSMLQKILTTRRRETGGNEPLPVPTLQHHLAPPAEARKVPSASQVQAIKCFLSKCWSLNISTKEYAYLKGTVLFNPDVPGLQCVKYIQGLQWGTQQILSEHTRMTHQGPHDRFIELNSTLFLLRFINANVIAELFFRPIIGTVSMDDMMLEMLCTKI
# hcDAF12 agonist = H. contortus DAF-12 nuclear receptor activators, primary screen, cell-based, luminescence, HEK293, lit1-tk-luc reporter | activation, % at 6.8 µM | 370,000 compounds, 1.4% hits | HEK293 hcDAF-12 lit1-tk-luc reporter; 0% DMSO, 100% Δ7-dafachronic acid;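 active = activation above the mean of all tested compounds plus 3 SD, cut at about 5.5% in these data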
# hgDAF12 agonist = H. glycines DAF-12 receptor agonists, primary screen, cell-based, luminescence, HEK293, GAL4 fusion, UAS-luciferase; Nuclear hormone receptor DAF-12 (Heterodera glycines), GAL4 fusion; HEK293 GAL4-hgDAF12 UAS-luciferase reporter, agonist luminescence; normalized to butyrate control; activation, % at 6.8 µM; 370,000 compounds, 1.8% hits; AID 687014, 2013;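 active = activation above a cutoff set at the mean of all screened compounds plus 3 SD, cut at about 10% in these data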
# Numbers stand for hits; . = inactive; / = not tested or not shown. This is a sample that favours compounds with a hit; in the whole collection about 4.1% have one here.
SMILES,DAX1 inh-1,ssDAF-12 act,DAX1 inh-2,hcDAF12 agonist,hgDAF12 agonist
COCCC(=O)N1CCC(C(=O)Nc2ccc(Oc3ccccc3)nc2)CC1,.,.,.,5.8,.
CCOc1ccccc1NC(=S)N1CCC(NC(=O)C(C)(C)C)CC1,.,.,5.0,.,.
COc1cccc(-n2c(CN3CCN(c4ccc(C)cc4)C(C)C3)nc3ccc([N+](=O)[O-])cc3c2=O)c1 (stereo not given),.,.,.,5.8,.
O=C(C(=O)N1CCN(S(=O)(=O)c2ccccc2)CC1)c1cccc(C(F)(F)F)c1,.,.,/,.,.
Cc1ccnn1CC(=O)N/N=C/c1c[nH]c2ccccc12,.,.,.,.,.
COC(=O)[C@]12C[C@H](CC(=O)NCC34CC5CC(CC(C5)C3)C4)C(=O)N(Cc3cccc4ccccc34)C1=C[C@H](C(C)C)O[C@@H]2C1CC1,.,.,/,.,.
Cc1cc(-c2onc3ccc(Cl)cc23)ccc1O,.,.,.,6.2,.
O=C(Nc1cccnc1Cl)c1cc(-c2ccco2)on1,.,.,.,.,13
CCc1ccc(NC(=O)c2cccc(C(=O)Nc3ccc(CC)cc3)n2)cc1,.,.,.,.,.
COc1ccc(NC(=O)CCN2CCN(S(=O)(=O)c3ccc(Cl)cc3)CC2)cc1,.,.,.,.,.
N#C/C(=C\Nc1ccccc1O)c1nc2ccccc2o1,.,.,.,6.3,.
CCN(CC(=O)Nc1c(F)cccc1F)C(=O)c1cc(C)nc2ccccc12,.,1.0,.,.,.
COC(=O)[C@]12C[C@H](CC(=O)N3CCOCC3)C(=O)N(Cc3ccc4c(c3)OCO4)C1=C[C@H](C(C)C)O[C@@H]2C1CC1,.,.,/,.,.
O=C(Nc1ccc(N2CCN(c3ccccc3)CC2)c(F)c1)C1CC1,.,.,.,5.8,.
COc1ccc(Cc2c(-c3ccccc3)nc3ccc(C)cn23)c(C)c1,3.9,1.5,/,.,14
C[C@H](CO)N1C[C@H](C)[C@@H](CN(C)C(=O)NC2CCCCC2)OCc2cn(nn2)CCCC1=O,.,.,/,.,.
O=C(Nc1ccnn1C1CCN(Cc2c[nH]c3ccccc23)CC1)c1ccccc1,.,.,.,6.2,.
C[C@@H](CCCCC1(C)OCCO1)CCC(=O)N(c1ccccc1)c1ccccc1,.,.,/,.,.
Cc1ccc(C)c(NC(=S)NC2CC3CCC(C2)N3Cc2ccco2)c1 (stereo not given),.,1.6,.,.,.
CSCCC(NC(=O)c1ccc(Cl)cc1)C(=O)OCC(C)=O (stereo not given),.,.,5.6,.,.
O=C(CSc1nc2scc(-c3ccccc3)c2c(=O)[nH]1)N1CCCCC1,.,.,5.6,.,.
Cc1c(C(=O)Nc2ccccc2)cnn1-c1ccccc1,.,.,.,.,.
O=c1ccn(-c2ccccc2)[nH]1,.,.,4.4,.,.
CCCCN1CN2Cc3cc(F)ccc3C2CS1(=O)=O (stereo not given),.,.,/,.,.
CC(C)=CC(=O)NCCc1ccccc1,.,.,.,.,11
SMILES,DAX1 inh-1,ssDAF-12 act,DAX1 inh-2,hcDAF12 agonist,hgDAF12 agonist
Cc1occc1C(=O)NNC(=S)Nc1ccccc1,.,.,.,.,11.8
O=C(CSC(=S)N1CCCCC1)Nc1nc(-c2ccccc2)c(-c2ccccc2)o1,.,.,.,.,.
Clc1cccc(Cl)c1/C=C/c1nc2ccccc2[nH]1,/,/,.,/,/
COc1ccc(Cl)cc1N1C(=O)CC(Sc2ccccc2N)C1=O (stereo not given),.,1.6,.,.,.
CCN1Cc2nnn(Cc3ccc(C)cc3)c2-c2ccccc2S1(=O)=O,.,.,/,.,.
Cn1nc(C(=O)Nc2ccc3c(c2)OCO3)c2ccccc2c1=O,.,2.4,.,.,.
CC(=O)Oc1ccc2occ(-c3ccccc3)c2c1,.,.,.,.,.
C=CCN1[C@H](C#N)[C@@H](c2ccc(C#Cc3cccnc3)cc2)[C@H]1CO,.,.,/,.,.
C/C(=C\C(=O)c1ccccc1)Nc1ccc(O)cc1,.,1.1,.,.,.
Cc1nc2nc(-c3cccnc3)nn2c(C)c1Cl,.,.,.,.,.
COC(=O)[C@]12C[C@H](CC(=O)NCc3ccccc3)C(=O)N(Cc3ccccc3)C1=C[C@H](C1CCCC1)O[C@@H]2C,.,.,/,.,.
O=C(Nc1ccc(Oc2ccccc2)nc1)C1CCCCN1Cc1cccc(O)c1 (stereo not given),.,.,.,.,.
O=C(Nc1ccc(Br)cc1)c1ccc2c(c1)OCO2,.,.,.,6.5,13
C=CCSc1n[nH]c(-c2ccc(OCCCC)cc2)n1,.,0.9,.,.,.
CN(C)c1cccc2c(S(=O)(=O)NCC3CCN(C(=O)C(=O)c4cccs4)CC3)cccc12,.,.,/,.,.
COC(=O)[C@H]1Cc2c([nH]c3ccccc23)[C@H](c2ccccc2)N1,.,.,.,6.4,.
COc1ccc(-c2csc(NC(=O)c3nc(-c4ccccc4)oc3C)n2)cc1,.,.,.,.,.
c1ccc2[nH]c(NN=C3CCCCCC3)nc2c1,.,.,.,.,.
COc1ccc(-c2ccc3c(n2)CCCN3Cc2ccccc2C(F)(F)F)cc1,4.2,.,/,.,.
COc1ccc(OC)c(S(=O)(=O)N2CCC(C(=O)N3CCN(c4ccc(F)cc4)CC3)CC2)c1,.,.,.,.,.
COC(=O)CC1C(=O)NCCN1C(=O)CSc1nc2ccccc2s1 (stereo not given),.,1.2,.,.,.
CC(SCc1ccccc1)C(=O)Nc1ccccc1-c1ccccc1 (stereo not given),.,.,.,6.1,.
COc1ccc(OC)c(S(=O)(=O)N2CCC(c3nc4ccccc4[nH]3)CC2)c1,4.1,.,.,.,.
CSc1ccccc1C(=O)NC1CCSc2ccccc21 (stereo not given),.,.,.,5.7,.
O=C(CSc1ccsc1[N+](=O)[O-])NCCc1ccc(Cl)cc1,.,.,.,.,.
O=C(Nc1ccc(C(=O)O)cc1)/C(=C\C=C\c1ccccc1)NC(=O)c1ccccc1Cl,4.3,.,.,.,.
CC(NC(=O)Cc1ccccc1[N+](=O)[O-])c1ccccc1 (stereo not given),.,.,/,6.3,.
C[C@H]1CN(S(=O)(=O)C(C)(C)C)[C@H](CCO)/C1=C\CCO,.,.,/,.,.
CCOC(=O)/C(C#N)=C/c1cc2ccccc2nc1N1CCOCC1,.,.,.,.,.
Cc1nnc(NC(=O)c2ccc(Br)cc2)s1,.,.,.,.,.

# Screens from PubChem.
